The text below walks through data of PubChem BioAssay (NCI).

Test systems include DU-145 prostate; K-562 leukemia; MALME-3M melanoma; MDA-MB-231 breast; RXF 393 renal; SF-268 CNS; SF-295 CNS; SF-539 CNS; UACC-257 melanoma; M14 melanoma.
Holding throughout (experiment): NCI-60 one-dose screen, 48 h (100 = growth as untreated, 0 = no growth, -100 = all killed)
What all share (settings): 10 µM unless noted

Molecules are shown by their SMILES. Compounds without any hit were thinned out: in the full panel of roughly 83,000, 20% have a hit.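 Method: cells in 96-well plates; compound added at one concentration; 48 h incubation; percent growth measured; values under 10 scored active.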 Unmarked numbers belong to inactive results. Activity calls are given as the source filed them.

With `C[C@H]1OC(=O)/C=C/[C@@H](O)[C@@H](O)CCCCCCCC[C@@H]1O`, the growth is 107% with DU-145 prostate; 91.6% with K-562 leukemia; 98.1% with MALME-3M melanoma; 109% in the experiment with MDA-MB-231 breast; 107% in the experiment on RXF 393 renal; 102% in the experiment on SF-268 CNS. Besides, the growth with SF-295 CNS is 98.9%; in the experiment on SF-539 CNS it was 97.7%; in the experiment with UACC-257 melanoma, 82.5%; in the experiment with M14 melanoma, 96.3%.
In the case of `COc1cc(OC)c2c(c1)c1nc3cc(C)c(C)cc3nc1n2CCN(C)C`, the growth is 90.2% in the experiment on DU-145 prostate; 78.3% with K-562 leukemia; 80.9% in the experiment with MALME-3M melanoma; 79.5% in the experiment on MDA-MB-231 breast; 96.2% in the experiment with RXF 393 renal; 93.7% in the experiment on SF-268 CNS. Also, the growth with SF-295 CNS is 90.2%; in the experiment on SF-539 CNS, 86%; with UACC-257 melanoma it was 94.9%; in the experiment with M14 melanoma, 84.2%.
For the molecule `CCSc1sc(-c2ccc(C)cc2)nc1[P+](c1ccccc1)(c1ccccc1)c1ccccc1`, the growth with DU-145 prostate is 4.57% (active); in the experiment with K-562 leukemia it was 0.0447% (active); with MALME-3M melanoma, -28.4% (active); in the experiment on MDA-MB-231 breast it was -24.8% (active); in the experiment with RXF 393 renal, -37% (active); with SF-268 CNS it was 7.81% (active). Also, the growth in the experiment with SF-295 CNS was -11.3% (active); in the experiment with SF-539 CNS, 9.93% (active); in the experiment on UACC-257 melanoma, -3.94% (active); in the experiment on M14 melanoma, -8.96% (active).
Take `OCC(CO)(CCl)CCl`: the growth was 105% in the experiment with DU-145 prostate; 106% with K-562 leukemia; 101% with MALME-3M melanoma; 94.8% with MDA-MB-231 breast; 113% in the experiment with RXF 393 renal; 98% in the experiment on SF-268 CNS. Also, the growth was 107% with SF-295 CNS, 102% in the experiment with SF-539 CNS, 69.6% with UACC-257 melanoma and 89.4% in the experiment on M14 melanoma.
For the molecule `Cn1cc(-c2csc(-c3cn(CCCN4CCCCC4)c4ccc(F)cc34)n2)c2cccnc21`, the growth was 98% in the experiment with DU-145 prostate; 0.833% (active) with K-562 leukemia; -43% (active) in the experiment with MALME-3M melanoma; 64.2% with MDA-MB-231 breast; 64.9% in the experiment with RXF 393 renal; 89% in the experiment on SF-268 CNS. The growth with SF-295 CNS was 99.9%; in the experiment on SF-539 CNS, 83.6%; in the experiment on UACC-257 melanoma, 70.6%; with M14 melanoma, -73.4% (active).
In the case of `Brc1cnc2[nH]cc(-c3nnc(-c4ccccc4)o3)c2c1`, the growth with DU-145 prostate was 57.9%; in the experiment with K-562 leukemia, 73.3%; in the experiment with MALME-3M melanoma, 78.9%; in the experiment with MDA-MB-231 breast, 63%; in the experiment on RXF 393 renal it was 26.8%; in the experiment with SF-268 CNS it was 81.2%. The growth is 85.8% in the experiment with SF-295 CNS, 89.6% in the experiment with SF-539 CNS, 112% in the experiment on UACC-257 melanoma and 76.6% with M14 melanoma.
For `Clc1ccccc1-c1nc(Nc2nc3ccccc3s2)nc(C(Cl)(Cl)Cl)n1`, the growth was 15.9% with DU-145 prostate; 50.8% with K-562 leukemia; 79.6% with MALME-3M melanoma; 14.5% with MDA-MB-231 breast; 16.7% with RXF 393 renal; 81.7% in the experiment with SF-268 CNS. In addition, the growth in the experiment on SF-295 CNS is 37.8%; with SF-539 CNS, 32.8%; with UACC-257 melanoma it was 83.9%; with M14 melanoma, 80.1%.
For `c1cc(N2CCCC2)c2nc(-c3[nH]ncc3Nc3ncnc4[nH]ccc34)[nH]c2c1`, the growth with DU-145 prostate was -4.71% (active); with K-562 leukemia, 6.25% (active); in the experiment with MALME-3M melanoma, -41.4% (active); in the experiment on MDA-MB-231 breast it was -15.2% (active); in the experiment on RXF 393 renal, -75.9% (active); in the experiment on SF-268 CNS, -25.1% (active). For the same molecule, the growth in the experiment with SF-295 CNS is -34% (active); in the experiment with SF-539 CNS it was -54.3% (active); with UACC-257 melanoma it was -12.8% (active); with M14 melanoma it was -77.1% (active).
With `COc1ccc2c(c1)C(Br)=C(CCO)C2c1ccccc1` (stereo not given), the growth with DU-145 prostate was -10.3% (active); with K-562 leukemia it was 122%; in the experiment on MALME-3M melanoma it was 90.6%; with MDA-MB-231 breast, 56.3%; in the experiment on RXF 393 renal it was 20%; in the experiment with SF-268 CNS, 84.3%. The growth is 1.56% (active) in the experiment with SF-295 CNS, 63.7% in the experiment with SF-539 CNS, 77.6% in the experiment on UACC-257 melanoma and 89% in the experiment with M14 melanoma.
As for `CC(=O)N1N=C(c2ccc(C)cc2)CC1c1ccc(Oc2ccc(Br)cc2)cc1` (stereo not given), the growth with DU-145 prostate was 91.4%; with K-562 leukemia, 75.3%; with MALME-3M melanoma it was 87.6%; in the experiment on MDA-MB-231 breast, 85.7%; in the experiment with RXF 393 renal, 92.8%; in the experiment on SF-268 CNS, 79.5%. Besides, the growth was 94.4% in the experiment on SF-295 CNS, 94.7% with SF-539 CNS, 96% with UACC-257 melanoma and 88.3% in the experiment with M14 melanoma.
Regarding `C=C(C)[C@@H]1CC[C@]2(C)[C@H](CC[C@@H]3[C@H]4[C@H]5OC[C@@]4(CCC5(C)C)CC[C@]32C)[C@@]1(C)CCCN`, the growth in the experiment with DU-145 prostate was 66.2%; with K-562 leukemia it was 3.82% (active); in the experiment with MALME-3M melanoma it was -48.5% (active); with MDA-MB-231 breast, 16.7%; in the experiment on RXF 393 renal, 17.4%; in the experiment on SF-268 CNS, 92.1%. The growth is -4.38% (active) in the experiment with SF-295 CNS, 87% with SF-539 CNS, 101% with UACC-257 melanoma and 25.8% in the experiment with M14 melanoma.
`c1csc(-c2nc(-c3cc4ccccc4c(N4CCOCC4)n3)cs2)c1`: the growth in the experiment on DU-145 prostate was 113%; with K-562 leukemia, 102%; in the experiment on MALME-3M melanoma, 0.576% (active); in the experiment with MDA-MB-231 breast, 88.7%; in the experiment with RXF 393 renal, 111%; with SF-268 CNS, 91.6%. Besides, the growth is 101% in the experiment with SF-295 CNS, 103% with SF-539 CNS, 17.3% in the experiment on UACC-257 melanoma and 49.1% in the experiment with M14 melanoma.
Consider `COc1cc2c(cc1-c1c(C)noc1C)ncc1nc(C3CC3)n([C@H](C)COC(F)F)c12`, for which the growth was 72.4% in the experiment on DU-145 prostate; 30.4% with K-562 leukemia; 80.4% with MALME-3M melanoma; 51% with MDA-MB-231 breast; 53.9% with RXF 393 renal; 71.2% in the experiment on SF-268 CNS. For the same molecule, the growth with SF-295 CNS was 56.8%; in the experiment on SF-539 CNS it was 39.4%; in the experiment with UACC-257 melanoma, 36.3%; in the experiment with M14 melanoma it was 44.2%.
